# The list is not random: actives were taken first. Their share in the collection is about 0.84%.
# PPARg SRC-1 ag: PPARgamma agonists recruiting SRC-1 coactivator, primary screen, biochemical; Peroxisome proliferator-activated receptor gamma (Homo sapiens), P37231; PPARgamma-SRC-1 coactivator recruitment biochemical assay; activation, % at 8 µM; 200,000 compounds, 0.41% hits; AID 631, 2007; in the data active means activation above about 19%;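 further: 0% = DMSO and 100% = reference agonist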
# Target sequence (P37231 whole entry, looked up): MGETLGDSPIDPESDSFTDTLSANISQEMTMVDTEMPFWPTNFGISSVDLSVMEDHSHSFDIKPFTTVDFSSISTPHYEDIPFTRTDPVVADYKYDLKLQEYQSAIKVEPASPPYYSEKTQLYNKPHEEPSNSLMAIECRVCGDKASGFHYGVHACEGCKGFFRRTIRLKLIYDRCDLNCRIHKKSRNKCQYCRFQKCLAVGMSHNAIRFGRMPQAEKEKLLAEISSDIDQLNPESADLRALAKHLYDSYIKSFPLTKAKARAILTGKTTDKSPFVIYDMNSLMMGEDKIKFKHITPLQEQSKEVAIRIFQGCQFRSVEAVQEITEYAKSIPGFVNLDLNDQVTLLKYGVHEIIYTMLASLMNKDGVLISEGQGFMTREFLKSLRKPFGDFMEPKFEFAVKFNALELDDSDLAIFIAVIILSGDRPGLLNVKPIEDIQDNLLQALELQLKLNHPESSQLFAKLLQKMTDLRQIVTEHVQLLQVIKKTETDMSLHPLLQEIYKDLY
# PPARg SRC2 recr: agonists of PPARg-SRC-2 recruitment, primary screen, biochemical, HTS; Peroxisome proliferator-activated receptor gamma (Homo sapiens), P37231; PPARgamma LBD-SRC-2 recruitment; activation, % at 8 µM; 200,000 compounds, 0.34% hits; AID 1032, 2008; in the data active means activation above about 22%;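 further: 0% = vehicle and 100% = reference agonist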
# PPARg SRC3 recr: PPARgamma agonists recruiting SRC-3 coactivator, primary screen, biochemical. biochemical PPARgamma/SRC-3 coactivator recruitment assay. AID 731, 2007. 200,000 compounds, 0.26% hits. activation, % at 8 µM; in the data active means activation above about 23%;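 further: 0% = DMSO and 100% = reference agonist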
# SRC1 TRFRET art: TR-FRET detection interference compounds, primary screen, artefact control for PPARgamma SRC-1 recruitment agonists, biochemical, TR-FRET emission ratio; TR-FRET detection artefact counter-screen; stronger effect = higher value; 99,000 compounds, 0.34% hits; TR-FRET ratio at 8 µM; AID 1051, 2008; in the data active means TR-FRET ratio above about 2300
# TR-FRET SRC-2 ct: TR-FRET signal artefacts, primary screen, artefact control for PPARgamma SRC-2 agonist project, biochemical; TR-FRET artefact counter-screen; stronger effect = higher value; TR-FRET ratio at 8 µM; 200,000 compounds, 0.4% hits; AID 1049, 2008
# SRC3 TRFRET art: TR-FRET detection interference compounds, artefact control for PPARgamma SRC-3 recruitment agonists, biochemical, TR-FRET ratio; TR-FRET artefact counter-screen, PPARgamma/SRC-3 format; stronger effect = higher value; 99,000 compounds, 0.39% hits; TR-FRET ratio at 8 µM
# An asterisk follows results filed as active; / = not tested or not shown. Unless noted, no stated cut-off is given here; in the data, active means TR-FRET ratio above about 2000; inactive means the rest.
SMILES,PPARg SRC-1 ag,PPARg SRC2 recr,PPARg SRC3 recr,SRC1 TRFRET art,TR-FRET SRC-2 ct,SRC3 TRFRET art
Cc1[nH]c2ccccc2c1C(=O)C(=O)NCCOc1ccccc1,3,24*,2,2149,1907,1657
CCOC(=O)Nc1c(C(=O)OC)[nH]c2cc(OC)ccc12,2,-3,3,/,1735,/
COc1ccc(S(=O)(=O)Nc2c(F)cccc2F)cc1,3,22*,5,1989,2118*,1710
O=C(COc1ccc(/C=N/NC(=O)c2cc3ccccc3o2)cc1Br)Nc1ccccc1,6,63*,9,/,3281*,/
CCOC(=O)c1ccc(NC(=O)CSc2nc3cccnc3n2C)cc1,14,9,4,/,1654,/
O=C(CSc1cn(Cc2ccccc2)c2ccccc12)Nc1nccs1,-2,1,-10,/,3013*,/
CC1CCCN(C(=O)c2ccc3c(c2NCCO)C(=O)c2ccccc2C3=O)C1 (stereo unspecified),8,15,17,/,1480,/
CCOC(=O)c1cnc2c(-c3ccccc3OC)c(C)nn2c1C,6,4,5,1738,1454,1786
Cc1c(NC(=O)c2cccnc2C(=O)O)cccc1C(=O)O,-7,4,5,1973,1488,1569
CCCCNCC#CCOc1cc(C)ccc1C(C)C,-2,0,1,1799,1508,1496
O=S(=O)(c1ccc(Cl)cc1)N1CCCC1c1nc(-c2ccc(Cl)cc2)no1 (stereo unspecified),5,3,11,/,1734,/
O=C(c1ccc2c(c1)OCO2)N(Cc1ccco1)C1(C(=O)NC2CCCCC2)CCCCC1,1,6,4,/,1339,/
CC(C)NC(=O)NC(=O)CSc1ccccc1F,-2,-4,38*,1782,1669,3589*
COc1ccc(C2CC(c3cccs3)=NN2C(=O)COC(=O)c2cncc(Br)c2)cc1OC (stereo unspecified),11,2,3,2246,1406,2284*
COC(=O)c1c(C(=O)OC)c2cc(C)ccn2c1Cl,6,9,3,/,1615,/
Cc1cc(SC(C)C(=O)O)nc2ccccc12 (stereo unspecified),7,2,2,1775,1747,1737
Cc1ccc(NC(=O)/C(=C/c2cccc([N+](=O)[O-])c2)NC(=O)C2CCCCC2)c(C)c1,-5,-1,5,/,1516,/
Cc1cc(C)c(C#N)c(SCc2cc3c(cc2Cl)OCO3)n1,3,56*,-5,/,2388*,/
CSc1cccc(NC(=O)CN2C(=O)c3ccccc3S2(=O)=O)c1,0,22*,21,/,1521,/
COc1cc(C(=O)N/N=C/c2sc(N3CCOCC3)nc2-c2ccccc2)cc(OC)c1OC,11,1,2,2079,1525,1694
Cc1cc(=O)[nH]c2c1c(C)nn2C1CCCCC1,1,6,9,/,1495,/
O=C(Nc1ccccc1)c1cccc(S(=O)(=O)Oc2ccc([N+](=O)[O-])cc2)c1,6,4,4,1917,1729,1621
C=CCNC(=O)C1(c2ccccc2)CC1(Cl)Cl (stereo unspecified),4,-7,3,2022,1600,1702
Cc1ccc(/C=C(\C#N)c2nn(-c3ccccc3)c(N)c2C#N)cc1,-4,-3,-4,1776,1725,1337
N#CC1=C(S)N(c2ccccc2)C(c2ccc(-c3cccc(Cl)c3)o2)NC1=O (stereo unspecified),6,10,4,2388*,1822,1991
SMILES,PPARg SRC-1 ag,PPARg SRC2 recr,PPARg SRC3 recr,SRC1 TRFRET art,TR-FRET SRC-2 ct,SRC3 TRFRET art
NC(=O)c1c(NC(=S)Nc2ccccc2)sc2c1CCCC2,5,14,7,2381*,1869,2002
CC(=O)C1=C(O)C(=O)N(CCc2c[nH]c3ccccc23)C1c1cccc(O)c1 (stereo unspecified),-6,-1,-3,/,1589,/
CCN1/C(=C\C(=S)Nc2ccccc2)Sc2ccccc21,1,-10,6,3876*,2548*,3725*
CCOC(=O)CCS(=O)(=O)c1nc(-c2ccccc2)cc(C(F)(F)F)n1,15,15,13,/,1475,/
CCn1c(SCC(=O)Nc2ccc(C)cc2)nnc1-c1ccc(O)cc1,-4,4,-3,/,1565,/
O=C(NCc1cccc(F)c1)c1ccc(N2C(=O)Cn3c(cc4sccc43)C2=O)cc1,-2,-4,0,2114,1654,2155*
COc1ccc(-c2csc(N(CCCN(C)C)C(=O)c3cccs3)n2)cc1,2,2,0,1918,1458,1557
COc1ccc(Oc2nc3ccccc3n(C)c2=O)cc1,-3,8,7,/,1546,/
O=C(CSc1ncnc2c1oc1ccccc12)NCC1CCCO1 (stereo unspecified),95*,110*,131*,/,3902*,/
COC(=O)c1cccc(NC(=O)/C=C/c2ccc([N+](=O)[O-])cc2)c1,8,-1,0,1916,1720,2126*
CCC(C)c1ccccc1OCCn1ccnc1 (stereo unspecified),4,2,3,1702,1445,1665
CN(C)c1ccc(N=C/C=C2\N(C)c3ccccc3C2(C)C)cc1,3,8,28*,/,1577,/
Cc1ccc2nc(-c3cccnc3SCC(=O)N3c4ccccc4CC3C)[nH]c2c1 (stereo unspecified),3,4,5,/,2147*,/
CCN(C(=O)CSc1nnc2c3ccccc3n(CC)c2n1)C1CCS(=O)(=O)C1 (stereo unspecified),1,11,0,1925,1605,1590
Nc1ccc2c(c1)OC1(CCCCC1)O2,-11,-2,-2,1548,1487,1442
O=c1c2cn[nH]c2nc(SCc2ccccc2F)n1-c1ccc(Br)cc1,7,-1,3,1760,1610,1579
O=C(Cn1nc(-c2ccccc2)ccc1=O)Nc1ccc(N2CCN(C(=O)c3cccs3)CC2)cc1,12,7,6,1816,1567,1659
Cc1cccn2c(=O)c3cc(C(=O)NCCN4CCOCC4)c(=N)n(CCc4ccccc4)c3nc12,7,6,28*,/,1506,/
O=C1c2ccccc2C(=O)C1c1ccc(O)cc1,21*,5,5,2190,1592,1745
O=C(NC1CCCC1)C(c1ccccc1)N(Cc1cccnc1)C(=O)Cc1cccs1 (stereo unspecified),2,7,1,1660,1586,1403
Cc1cc(C)nc(/N=c2/ssnc2Cl)c1,9,-4,28*,/,1451,/
COc1ccccc1OCc1nc2ccccc2[nH]1,-3,23*,-6,/,1592,/
Cn1c(SCc2cccnc2)nc2c(c1=O)SCC2,4,21,0,1719,2241*,1534

# Source: PubChem
